This passage reports growth results from PubChem BioAssay (NCI).

Holding throughout (experiment): NCI-60 one-dose screen, 48 h (100 = growth as untreated, 0 = no growth, -100 = all killed)
Assay [1] relates to SK-MEL-2 melanoma. The conditions noted are these: 10 µM.
Assay [2] relates to EKVX NSCLC. The conditions noted are these: 10 µM.
In assay [3] the test system is SN12C renal. The conditions noted are these: 10 µM.
The test system of assay [4] is UO-31 renal. The conditions noted are these: 10 µM.
Assay [5] deals with TK-10 renal. The settings on record: 10 µM unless noted.
The subject of assay [6] is ACHN renal. The settings on record: 10 µM.
Assay [7] relates to CAKI-1 renal. The conditions noted are these: 10 µM.
Assay [8] relates to CCRF-CEM leukemia. The settings on record: 10 µM.
In assay [9] the test system is MOLT-4 leukemia. The settings on record: 10 µM.
For assay [10], the system named is A498 renal. The conditions noted are these: 10 µM.

SMILES strings stand for the structures. Compounds without any hit were thinned out: in the full panel of roughly 83,000, 20% have a hit.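 48-hour exposure, single concentration, 96-well plates; percent growth endpoint where 0 means no net growth. Active: below 10.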 A number with no mark means an inactive call. Active and inactive are the calls of the source.

Turning to `Cc1c(C(=O)O)c(=O)n(-c2ccccc2)n1C`, the growth in assay [1] was 116%; in [2], 103%; in assay [3], 105%; in [4], 89.6%; in assay [5], 123%; in assay [6] it was 109%. The growth in assay [7] is 98.3%; in assay [8], 108%; in assay [9], 113%.
With `CC1=CC(=O)c2ccccc2C1=O`, the growth in [1] was 110%; in assay [2] it was 114%; in [3] it was 99.3%; in assay [4], 70%; in [5] it was 124%; in assay [6] it was 95.2%. For the same molecule, the growth in [7] was 97.5%; in [10], 103%; in [9] it was 114%.
`C/C(O)=C(\C=N\C(N)=S)C(=O)Nc1ccccc1`: the growth in assay [1] was 107%; in [2] it was 106%; in assay [3] it was 94.1%; in [4] it was 91.5%; in [5], 124%; in assay [6] it was 103%. The growth in assay [7] was 97.8%; in assay [10], 98.6%; in assay [9] it was 103%.
Take `O=c1[nH]cc(Cl)cc1O`: the growth is 89% in assay [1]; 82.2% in [2]; 95% in [3]; 62.4% in [4]; 89.4% in [5]; 62.2% in assay [6]. Besides, the growth is 85.9% in [7], 49% in assay [8] and 92.1% in [9].
`CCCNC(=O)c1ccc(S(N)(=O)=O)cc1`: the growth is 120% in assay [1]; 112% in assay [2]; 107% in assay [3]; 107% in assay [4]; 119% in [5]; 101% in [6]. Also, the growth was 110% in assay [7], 81.6% in [8] and 109% in assay [9].
Regarding `O=[N+]([O-])c1cccc(N=Nc2ccc(O)cc2O)c1`, the growth in assay [1] is 79.8%; in [2] it was 69.9%; in [3], 79.6%; in assay [4], 57.3%; in assay [5] it was 65.7%; in assay [6], 78.7%. Further, the growth in assay [7] is 39.1%; in [10], 66.9%; in assay [9] it was 50.2%.
With `N#CCCN(CCCN1CCOCC1)CN1C(=O)c2ccccc2C1=O`, the growth in assay [1] is 118%; in assay [2], 107%; in assay [3], 108%; in [4], 77.2%; in assay [5], 103%; in assay [6], 113%. In addition, the growth in assay [7] is 98.6%; in assay [8] it was 106%; in [9] it was 90.9%.
For `Cc1cc(Cc2cc(C)c(N)cc2N)c(N)cc1N`, the growth in assay [1] was 96.7%; in assay [2], 109%; in assay [3] it was 88.3%; in [4], 77.2%; in [5], 146%; in [6], 98.8%. In addition, the results for the growth in [10], in [8] and in assay [9] were 98.8%, 96.8% and 73.2%, respectively.
As to `COc1ccc(C)cc1OC`, the growth in assay [1] is 112%; in assay [2], 108%; in [3] it was 99.3%; in assay [4], 89.8%; in assay [5] it was 104%; in assay [6], 115%. For the same molecule, the growth in [7] was 101%; in assay [10], 94.5%; in assay [9], 110%.
As for `O=C1c2ccccc2C(=O)c2c1ccc(C(=O)O)c2[N+](=O)[O-]`, the growth is 119% in assay [1]; 109% in assay [2]; 101% in [3]; 85.1% in [4]; 109% in assay [5]; 98.8% in assay [6]. Further, the figures for the growth in assay [7], in assay [10] and in assay [9] were 98.8%, 84% and 93.5%, respectively.
Regarding `CC1CCCC(CC(N)=O)CC1` (stereo not drawn), the growth in assay [1] was 109%; in assay [2], 107%; in assay [3], 107%; in [4], 91%; in assay [5], 94.2%; in assay [6], 103%. Besides, the growth was 93.4% in assay [7], 90.4% in assay [8] and 101% in assay [9].
With `CO[C@H]1C[C@@H]2CC[C@@H](C)[C@@](O)(O2)C(=O)C(=O)N2CCCC[C@H]2C(=O)O[C@H]([C@H](C)C[C@@H]2CC[C@@H](O)[C@H](OC)C2)CC(=O)[C@H](C)C=C(C)[C@@H](O)[C@@H](OC)C(=O)[C@H](C)C[C@H](C)/C=C/C=C/C=C1C`, the growth in [1] is 75.8%; in assay [2], 36.5%; in [3], 74.2%; in assay [4], 26.3%; in assay [5] it was 71.7%; in assay [6], 59.3%. Besides, the growth in [7] was 52.2%; in assay [8], 30.6%; in assay [9], 37.4%.
As to `CC(C)OC(=O)c1cc(NC(=S)OC(C)C)ccc1Cl`, the growth in assay [1] is 96.4%; in assay [2], 85.8%; in assay [3], 93%; in assay [4], 80.2%; in assay [5], 86.1%; in assay [6] it was 98.7%. For the same molecule, the growth in [7] was 53.6%; in [8], 88.8%; in assay [9], 75.7%.
On to `C=CCNC(=O)c1ccc(OC)cc1`, for which the growth is 97.6% in [1]; 109% in assay [2]; 99.1% in [3]; 74.7% in assay [4]; 120% in assay [5]; 106% in assay [6]. The growth in [10] is 133%; in assay [8] it was 98.4%; in assay [9] it was 102%.
Consider `CCCCCCCCCCCCCCCCC1CC(=O)OC1=O` (stereo not drawn), for which the growth in assay [1] is 113%; in assay [2], 96.9%; in [3] it was 101%; in assay [4], 93.5%; in assay [5], 107%; in [6], 110%. Further, the growth is 97.9% in assay [7], 96.5% in [8] and 118% in assay [9].
Turning to `N#CC1(Nc2ccc3c4c(cccc24)CC3)CCCCC1`, the growth in assay [1] was 90.3%; in assay [2], 102%; in assay [3] it was 92.7%; in assay [4], 55.6%; in assay [5] it was 102%; in [6], 101%. For the same molecule, the growth was 74.8% in assay [7], 59% in [8] and 70.1% in assay [9].
With `CCc1ccc(/C(C#N)=C/C=C/c2ccccc2)cc1`, the growth was -12.2% (active) in assay [1]; 52.3% in assay [2]; 53.2% in [3]; 42.9% in [4]; 16.9% in [5]; 58.3% in assay [6]. Moreover, the growth in assay [7] is 53.7%; in [8], -5.51% (active); in assay [9] it was 20.7%.
`COc1cc(/C=N\Nc2ccccc2)ccc1OC(=O)c1ccccc1`: the growth is 64.3% in assay [1]; 66.1% in assay [2]; 79.4% in assay [3]; 21.5% in [4]; 96.2% in [5]; 45.2% in assay [6]. In addition, the growth was 40.3% in assay [7], 37.4% in assay [8] and 38.5% in assay [9].
`CN(C)c1ccc2oc(=O)c3ccccc3c2c1`: the growth in [1] is 106%; in [2] it was 50.4%; in assay [3] it was 89.2%; in assay [4], 81%; in assay [5] it was 107%; in [6], 103%. Moreover, the growth in assay [7] was 98.4%; in [8] it was 110%; in assay [9], 131%.
Turning to `c1ccc(Sc2ccccc2)cc1`, the growth is 97.5% in assay [1]; 101% in assay [2]; 105% in assay [3]; 87% in [4]; 101% in assay [5]; 108% in assay [6]. Further, the figures for the growth in assay [10], in assay [8] and in [9] were 97.6%, 97.7% and 87.4%, respectively.
With `COc1cc(CN)ccc1O`, the growth in assay [1] was -8.32% (active); in assay [2] it was 71.3%; in [3], 81.7%; in [4], 82.7%; in assay [5] it was 88.4%; in assay [6], 96%. Further, the growth in assay [10] was 128%; in [8], 93.1%; in [9] it was 134%.
With `O=C1C[C@H](c2ccccc2)[C@H](c2ccccc2)C1`, the growth in [1] is 93%; in [2], 106%; in [3] it was 98.7%; in assay [4], 81.9%; in [5] it was 94.2%; in assay [6] it was 102%. Besides, the growth in [7] was 89.7%; in [8], 95.1%; in [9], 94.9%.
As for `CCCC(=O)c1cc(C)ccc1OC`, the growth is 103% in assay [1]; 117% in assay [2]; 94.5% in [3]; 104% in assay [5]; 103% in assay [6]; 104% in assay [7]. Besides, the growth in [10] is 119%; in assay [8], 96.5%.
Consider `Cc1ccc(Cl)cc1NC(=O)N(C)CCO`, for which the growth in assay [1] was 97.4%; in assay [2], 116%; in [3], 105%; in assay [4], 76%; in assay [5], 126%; in [6], 103%. For the same molecule, the values for the growth in assay [10], in [8] and in [9] were 111%, 98.7% and 97.5%, respectively.
`Nc1nc(N)c(N=Nc2ccc(C(=O)O)cc2)c(N)n1`: the growth in assay [1] is 97.1%; in [2], 100%; in [3] it was 91.4%; in assay [4] it was 53.6%; in [5], 130%; in [6], 103%. Besides, the growth was 96.2% in assay [10], 102% in [8] and 102% in assay [9].
`S=c1[nH]ccn1-c1ccccc1Cl`: the growth was 118% in [1]; 112% in [2]; 116% in assay [3]; 94.2% in [4]; 128% in [5]; 101% in assay [6]. Besides, the growth in assay [10] was 101%; in assay [8] it was 96.6%; in assay [9] it was 97.4%.
For the molecule `C#CCSc1nnnn1-c1ccc(Br)c(C)c1`, the growth was 86.9% in assay [1]; 35.7% in assay [2]; 71.8% in assay [3]; -93.1% (active) in [4]; 111% in assay [5]; 92.5% in [6]. Also, the growth in assay [10] is 124%; in assay [8], 87.5%; in [9], 88.4%.
With `C[N+](C)=c1ccc2nc3c(cc(Nc4ccccc4)c4ccccc43)oc-2c1`, the growth in assay [1] was 10.9%; in assay [2] it was 90.2%; in [3] it was 79.9%; in assay [4], 59.1%; in assay [5], 106%; in assay [6], 82.1%. In addition, the values for the growth in assay [10], in assay [8] and in assay [9] were 51%, 57.8% and 38%, respectively.
With `CCOC(=O)CSc1c([N+](=O)[O-])ncn1C`, the growth in assay [1] is 95.4%; in assay [2], 95.6%; in assay [3], 102%; in assay [4], 89.8%; in assay [5], 94.2%; in [6], 101%. For the same molecule, the figures for the growth in [10], in assay [8] and in [9] were 114%, 94.8% and 94.8%, respectively.
`O=C(CS)Nc1ccc2ccccc2c1`: the growth was 116% in assay [1]; 119% in assay [2]; 101% in assay [3]; 88.7% in assay [4]; 128% in assay [5]; 93.6% in assay [6]. Further, the values for the growth in assay [10], in assay [8] and in assay [9] were 98.8%, 81.1% and 84.5%, respectively.
`Cc1ccccc1N=C(c1ccccc1)C1C(=O)c2ccccc2C1=O`: the growth in [1] is 59.9%; in assay [2], 88.9%; in assay [3], 90.9%; in [4], 82.5%; in assay [6], 88.3%; in assay [7], 84.6%. The growth in assay [10] was -13.7% (active); in assay [8], 65.1%; in assay [9], 56.4%.
